PubChem BioAssay (NCI)
About 83,000 compounds went through this panel and 20% of them were active in at least one assay; those are over-represented in the sample as a whole.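 The endpoint reported here, percent growth, reads 100 for growth as untreated, 0 for no net growth and -100 for all cells dead.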 Values without a mark were called inactive. Active and inactive are the calls of the source.

These compounds were tested on ACHN renal (assay: NCI-60 one-dose screen, 48 h (100 = growth as untreated, 0 = no growth, -100 = all killed)). Conditions: 10 µM unless noted.
Description: Growth inhibition of the ACHN human tumor cell line is measured as a screen for anti-cancer activity. Cells are grown in 96 well plates and exposed to the test compound for 48 hours. Compounds are tested at a single concentration, which is 10^-5 M for most compounds. The reported endpoint is percent growth (GI% or GIPRCNT), where numbers from 0 - 100% represent growth inhibition, and numbers from -100% - 0 represent cell death. For example, a value of 40 represents 60% growth inhibition. A value of 0 means no net growth occurred over the course of the experiment. A value of -40 indicates 40% of cells at the beginning of the experiment died by the end of the experiment. A value of -100 means all cells are dead at the end of the experiment.
NCI-60 Human Tumor Cell Lines Screen was performed using the standard one-dose NCI protocol, which is described in more detail at https://dtp.cancer.gov/discovery_development/nci-60/default.htm.
Compounds with GIPRCNT values below 10 were considered active. Activity score was based on GIPRCNT using the following formula: […]
Score is 0 for GIPRCNT values of 100 or above, 50 for GIPRCNT values of 0, and 100 for GIPRCNT values of -100.

Q: `Cc1ccc(Cc2cnc(NC(=O)CN3C(=O)/C(=C\c4ccccc4)SC3=S)s2)cc1` was tested. Which growth did it give?
A: 101%

Q: Which growth does the source give for `COc1ccc(/C=C/C(=O)c2c(C)nc3ccccc3c2/C=C/c2ccccc2)c(OC)c1` here?
A: 79.5%

Q: How did the growth turn out when `COC(=O)[C@H](NC(=O)C1(C)CCC[C@]2(C)[C@H]3C[C@H]4C(C(C)C)=C[C@]3(CC[C@@H]12)[C@@H]1C(=O)CCC(=O)[C@@H]14)C(C)C` (stereo not given in full) was run?
A: 100%

Q: With `CCN(CC)c1cc(C)c2cc(NC(=O)c3cccc(OC)c3)ccc2n1` as the compound, how does the growth read?
A: 91.2%

Q: `CCOC(=O)c1cnc2ccc(Cl)cc2c1NCCCN(C)C` was tested. Which growth did it give?
A: 18.3%

Q: `CCOc1cc(Cl)c(C(C)NC(=O)c2cccc(OC)c2)cc1OCC` (stereo not given) was tested. Which growth did it give?
A: -73.3% (active)

Q: For `COc1ccc(/C(C#N)=C/c2nc3c(N4CCOCC4)nc(Cl)nc3n2C)cc1OC`, which growth is on record?
A: -51.3% (active)

Q: How did the growth turn out when `Cc1ccc(N=NC2C(=O)N(c3ccc(Cl)cc3)N(c3ccc(Cl)cc3)C2=O)cc1` was run?
A: 95%

Q: With `NCCOc1ncccc1/C=C1\c2ccccc2-c2ccc([N+](=O)[O-])cc21` as the compound, how does the growth read?
A: -89.4% (active)

Q: How did the growth turn out when `COc1cc(CNC(=O)Cc2ccccc2)ccc1OCc1cn(-c2ccc(F)cc2)nn1` was run?
A: 94.9%

Q: How did the growth turn out when `O=C(Nc1ccc(Cl)cc1)N1CCN(c2ccc3nncn3n2)CC1` was run?
A: 8.04% (active)

Q: `COc1ccccc1N1C(=N)S/C(=C\c2ccc(OCc3ccccc3F)cc2)C1=O` was tested. Which growth did it give?
A: 69.6%

Q: For `Nc1nc(Nc2cccc(F)c2)nc2ccccc12`, which growth is on record?
A: 44.8%

Q: For `Nc1ccc(-n2c(=O)oc3ccc(Cl)cc3c2=O)c(Cl)c1`, which growth is on record?
A: 5.28% (active)

Q: With `Nc1n[nH]c2ccc([C@@H]3Nc4ccc5[nH]ncc5c4[C@H]4[C@H]5CCC(C5)[C@H]43)cc12` as the compound, how does the growth read?
A: 27.7%

Q: For `O=C1Nc2ccccc2/C1=C/c1cccs1`, which growth is on record?
A: 86.7%

Q: Which growth does the source give for `O=C(c1nc2ccccc2[nH]1)C1C(c2ccc([N+](=O)[O-])cc2)C2CC3CCCCC3N2[C@@]12C(=O)Nc1cc(Cl)ccc12` (stereo not given in full) here?
A: 18.4%

Q: Which growth does the source give for `O=C(Nc1ccc(F)cc1F)c1cc(I)ccc1O` here?
A: 11%

Q: With `CCCCC(O)(c1ccc(Cl)cc1)C(CN1CCOCC1)c1ccc(Cl)cc1` (stereo not given) as the compound, how does the growth read?
A: 33.2%

Q: `O=c1nc2sc3nc4ccccc4cc3cc-2s1` was tested. Which growth did it give?
A: 105%

Q: How did the growth turn out when `Nc1nc2c(ncn2[C@@H]2O[C@H](CS)[C@@H](O)[C@H]2O)c(=O)[nH]1` was run?
A: 99.8%

Q: With `Nc1ncnc(N)c1NC(=O)c1ccc(OCc2ccccc2)cc1` as the compound, how does the growth read?
A: 99.9%

Q: For `COc1ccc(/C=C2\CCC/C(=C\c3ccc(OC)c(OC)c3)C2=O)cc1OC`, which growth is on record?
A: 8.29% (active)

Q: With `O=C(Nc1ccc(Br)cc1F)c1cc(F)ccc1O` as the compound, how does the growth read?
A: 1.78% (active)

Q: Which growth does the source give for `COc1cc(-c2c3c(cn2S(=O)(=O)c2ccccc2)-c2nc(N)sc2CC3)cc(OC)c1OC` here?
A: 49.9%

Q: How did the growth turn out when `O=NN(C(=O)NC1CCC(C(=O)O)CC1)C1CCC(C(=O)O)CC1` (stereo not given) was run?
A: 100%

Q: `COc1ccc(-n2c(C(O)c3ccccc3)nn(CN3CCOCC3)c2=S)cc1` (stereo not given) was tested. Which growth did it give?
A: 88.6%

Q: For `c1ccc2cc3c(Nc4ccc(N5CCOCC5)cc4)ccnc3cc2c1`, which growth is on record?
A: 94.8%

Q: `COc1cc(/C=C2\Oc3cc(OCCCN4CCCC4)ccc3C2=O)cc(OC)c1` was tested. Which growth did it give?
A: -45.4% (active)

Q: How did the growth turn out when `C=C(C)CCC(C)N1CCC(N2CCC(C(=O)NCCc3ccccc3)CC2)CC1` (stereo not given) was run?
A: 72.1%

Q: How did the growth turn out when `CCOC(=O)c1c(Cl)c2c(n1Cc1ccccc1)-c1oncc1CCC2` was run?
A: 65.8%

Q: How did the growth turn out when `O=C(Nc1ccc(N2CCNCC2)cc1)c1[nH]ncc1Nc1cc(Oc2ccccc2)ncn1` was run?
A: -99.1% (active)

Q: For `O=C(CCc1nnc2sc(-c3ccc(Cl)cc3Cl)nn12)c1nc2ncccc2[nH]1`, which growth is on record?
A: -48% (active)

Q: With `CCCCNc1nc(NC(C)(C)C)nc(NC(C)(C)C)n1` as the compound, how does the growth read?
A: 62.9%

Q: Which growth does the source give for `CN1C(=O)N(C)C2C1NN=c1s/c(=C\c3c[nH]c4ccccc34)c(=O)n12` (stereo not given) here?
A: 32.5%

Q: How did the growth turn out when `COc1ccc(OC)c(N(CCN2C(=O)c3ccccc3C2=O)C(=O)CCl)c1` was run?
A: 78.8%

Q: For `O=c1c(-c2nc3ccccc3[nH]2)cc2ccccc2n1Cc1cn(Cc2ccccc2Cl)nn1`, which growth is on record?
A: 12.2%

Q: Which growth does the source give for `CN1CCN(Cc2ccc(NC(=O)c3cncc(C#Cc4nc(N)nc5[nH]ncc45)c3)cc2C(F)(F)F)CC1` here?
A: 99.8%

Q: For `Oc1c(CN2CCN(c3ccccc3F)CC2)cc(Br)c2cccnc12`, which growth is on record?
A: -30.4% (active)

Q: How did the growth turn out when `COc1ccc(C(=O)C2CC2c2ccc(Cl)cc2)cc1` (stereo not given) was run?
A: 78.6%
